# KCNQ2 block – rat KCNQ2 potassium channel inhibitors, primary screen, cell-based, CHO-K1, FluxOR thallium flux, B-score | Potassium voltage-gated channel subfamily KQT member 2 (Rattus norvegicus), O88943 | 20 min; stronger effect = lower value | B-score at 10 µM | actives 1.1% (n = 310,000) | AID 2156, 2009;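 active = fluorescence ratio B-score at most minus 3 library SDs, with starting brightness B-score within 2 library SDs, cut at about -5.5 in these data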
# Target sequence (O88943 whole entry, looked up): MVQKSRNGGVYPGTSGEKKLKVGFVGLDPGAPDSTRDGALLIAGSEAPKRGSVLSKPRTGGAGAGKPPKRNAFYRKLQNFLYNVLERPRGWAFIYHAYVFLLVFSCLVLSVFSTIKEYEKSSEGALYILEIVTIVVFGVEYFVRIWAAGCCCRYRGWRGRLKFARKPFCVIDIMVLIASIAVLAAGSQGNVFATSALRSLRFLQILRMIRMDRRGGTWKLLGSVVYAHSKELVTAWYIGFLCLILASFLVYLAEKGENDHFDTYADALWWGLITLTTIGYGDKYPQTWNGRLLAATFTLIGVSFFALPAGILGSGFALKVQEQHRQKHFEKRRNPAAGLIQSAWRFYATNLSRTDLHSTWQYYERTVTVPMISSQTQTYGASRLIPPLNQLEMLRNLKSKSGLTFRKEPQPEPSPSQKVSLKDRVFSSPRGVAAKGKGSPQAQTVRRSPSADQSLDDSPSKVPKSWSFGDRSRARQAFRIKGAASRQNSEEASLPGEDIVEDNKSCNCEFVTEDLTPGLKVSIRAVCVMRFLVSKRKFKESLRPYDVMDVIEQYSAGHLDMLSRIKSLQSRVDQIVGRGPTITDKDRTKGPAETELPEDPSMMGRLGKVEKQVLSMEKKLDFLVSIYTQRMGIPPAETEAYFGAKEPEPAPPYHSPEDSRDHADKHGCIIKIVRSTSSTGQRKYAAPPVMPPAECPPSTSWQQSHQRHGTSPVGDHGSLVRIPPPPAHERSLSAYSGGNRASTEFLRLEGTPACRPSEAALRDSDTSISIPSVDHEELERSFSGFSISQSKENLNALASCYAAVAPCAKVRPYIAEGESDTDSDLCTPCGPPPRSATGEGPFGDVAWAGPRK
# KCNQ2 enhance – potentiators of rat KCNQ2 potassium channel; Potassium voltage-gated channel subfamily KQT member 2 (Rattus norvegicus), O88943; CHO-K1 KCNQ2, FluxOR thallium flux fluorescence; stronger effect = higher value; B-score at 10 µM; actives 0.54% (n = 310,000); AID 2239, 2010;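 active = fluorescence ratio B-score at least 3 SD of library B-scores, with initial fluorescence B-score within 3 of them, cut at about 5.3 in these data; same plate scores as AID 2156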;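 also: B-score of peak minus minimum over baseline fluorescence ratio after K+ and Tl+ stimulus; positive B-score means potentiation of KCNQ2 with more thallium influx and brighter signal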
# Starred values were filed as active, the others as inactive; i = inactive; · = no result given. The list is not random: actives were taken first. Their share in the collection is about 1.6%.
SMILES,KCNQ2 block,KCNQ2 enhance
COc1cccc(NC(=O)N(C2CCCCC2)C(C)c2cccs2)c1 (stereo not given),-5.66*,-5.66
CC(=O)[C@@]1(O)CC[C@H]2[C@@H]3CCC4=CC(=O)CC[C@]4(C)[C@H]3CC[C@@]21C,i,0.03
Cc1cc(Oc2ccc(-c3ccccc3)cc2)nc(N2CCOCC2)n1,i,·
CC(=O)N/C(=N/c1nc(C)cc(C)n1)Nc1cccc(C)c1C,i,0.62
CCOC(=O)CON1C(=O)C(=O)N(OCC(=O)OCC)C2CCCCC21 (stereo not given),i,1.93
CN(C(=O)c1ccc(COc2ccccc2Br)o1)c1ccccc1,-6.19*,-6.19
CNC(=O)c1sc(N2N=C3/C(=C/c4ccccc4)CCCC3C2c2ccccc2)nc1C (stereo not given),-6.11*,-6.11
COc1ccc(N(CC(=O)NCCc2cccc(C)c2)S(=O)(=O)c2c(C)noc2C)cc1,i,0.23
Cc1cccc(C)c1OCc1cc(C(=O)NCC2CC2)no1,i,0.18
O=C(NCc1ccco1)c1ccc(Cn2c(=O)c3ccccc3n(Cc3ccc(Cl)cc3)c2=O)cc1,-6.53*,-6.53
CC(C)COc1ccc(-c2nnc(-c3ccco3)o2)cc1,i,0.09
CN(C)/C=C(\C#N)C(=O)c1cccc(Oc2ccc(Br)cc2)c1,i,·
Cc1cccnc1Nc1nc(-c2ccc(F)cc2)cs1,-7.21*,-7.21
CCc1nn2c(=O)cc(CSCC(=O)Nc3ccccc3Cl)nc2s1,i,2.54
CCCCN(C)CC(O)Cn1cc(/C=C/C(=O)c2ccc(OCC)cc2)c2ccccc21 (stereo not given),-6.74*,-6.74
COC(=O)C/C=C/[C@@H](C)[C@@H](/C=N/OC[C@H]1O[C@H](c2ccccc2)C=C[C@@H]1Oc1ccc(OC)cc1)OC,-6.9*,-6.9
Cc1ccc(C)n1-c1sc2c(c1C#N)CCC(C)C2 (stereo not given),-7.85*,-7.85
O=C(c1cc([N+](=O)[O-])ccc1Cl)N1CCN(c2ccc([N+](=O)[O-])cc2)CC1,-6.87*,-6.87
O=S(=O)(c1ccc2oc(=S)[nH]c2c1)N1CCCCC1,i,·
CCOC(=O)c1ccc(NC(=O)COc2ccc(S(=O)(=O)NC(C)CC)cc2)cc1 (stereo not given),i,1.04
CCOC(=O)C(C)Sc1ncc(OC)c(Sc2ccc(Cl)cc2)n1 (stereo not given),-7.96*,-7.96
Cn1c(=O)c(/C=C/c2ccc(F)cc2)nc2ccccc21,-5.88*,-5.88
CCOC(=O)C(=O)N(Nc1ccc(C)cc1)c1ccc(C)cc1,i,·
CCCCc1ccc(NC(=O)Nc2cc(C)nn2C)cc1,i,0.11
O=c1cc(O)n(Cc2ccc(F)cc2)c(=O)[nH]1,i,·
SMILES,KCNQ2 block,KCNQ2 enhance
CC(C)c1ccc(OCc2ccc(C(=O)NN3CCN(C)CC3)o2)cc1,i,1.41
Cc1ccc2nc(N/N=C/c3ccccc3C#N)nc(-c3ccccc3)c2c1,-6.03*,-6.03
CN(Cc1ccc(F)cc1)C(=O)C(c1ccccc1)c1ccccc1,i,·
Cc1ccc(CNC(=O)[C@@H](NC(=O)C2CCN(C(=O)[C@@H](N)CC(C)C)CC2)C(C)C)cc1,i,·
CCc1ccccc1NC(=O)COc1ccc(C(=S)N2CCCC2)cc1,i,·
C/C(CC(=O)Nc1ccccn1)=N\NC(=O)c1ccncc1,i,·
COc1ccc(NC(=O)c2cccn(CC=C(C)C)c2=O)cc1,i,0.87
CCCCc1nc2cc(C(=O)N(C)C3CCOCC3)ccc2o1,i,0.06
Brc1ccccc1OCCNCc1ccccc1,i,·
O=C(COC(=O)C1CCN(c2ccc(C(F)(F)F)cn2)CC1)c1ccc(F)cc1,i,·
Cn1c(SCC(=O)Nc2ccc3[nH]c(=O)[nH]c3c2)nnc1-c1ccc(F)cc1,i,·
O=C(CCNS(=O)(=O)c1ccc(Br)s1)NCc1ccc(F)cc1,i,0.09
Cc1ccccc1C(=O)NNC(=S)NC(=O)c1ccccc1,i,5.31*
O=C(Cc1ccc(Cl)c(Cl)c1)N1CCOCC1,i,·
Cn1c(=O)c([N+](=O)[O-])c(NCCCn2ccnc2)c2ccccc21,i,·
O=C(NC(=S)NCc1cccnc1)c1cc2ccccc2o1,i,0.85
CS(=O)(=O)N(CC(=O)Nc1cccc([N+](=O)[O-])c1)c1ccccc1,i,1.12
CCCc1nc2sc3c(c2c(=O)n1N)CCC3,i,·
CC1CC(C)CN(c2ccc(C(=O)OCC(=O)NC3CCCc4ccccc43)cc2[N+](=O)[O-])C1 (stereo not given),-7.77*,-7.77
CCc1ccccc1-n1nnnc1SCC(=O)Nc1ccc(N2CCN(C)CC2)cc1,i,0.33
CCOc1ccc(N(CC(=O)NC2CCC(C)CC2)S(=O)(=O)c2c(C)noc2C)cc1 (stereo not given),i,0.09
O=C(NCCCN1CCCCC1)c1ccc(CS(=O)c2ccc(F)cc2)o1 (stereo not given),i,1.45
C(=C\c1ccccc1)/CSc1nnc(-c2ccccc2)n1Cc1ccco1,-5.93*,-5.93
CC(=O)C1[C@H](N(C)C)CC2C3CC=C4CC(O)CC[C@]4(C)C3CC[C@@]21C (stereo not given in full),i,·
N#C/C(=C\c1ccc2c(c1)OCCO2)C(=O)Nc1nccs1,i,·
SMILES,KCNQ2 block,KCNQ2 enhance
CCCCCN(C(=O)CCC(=O)OCC(=O)c1ccc(CCC)cc1)c1c(N)n(CCCC)c(=O)[nH]c1=O,i,0.47
COc1ccc(S(=O)(=O)N2CCc3ccccc32)cc1C(=O)O,i,·
CC(Oc1ccc(Cl)cc1Cl)C(=O)NC(=S)N1CCc2ccccc21 (stereo not given),i,9.31*
Cc1ccc(S(=O)(=O)NC(=NC2CCCCC2)c2ccc(Cl)cc2)cc1,i,0.04
Cc1ccc(NC(=S)NCC(C)CSc2ccc(Cl)cc2)cc1 (stereo not given),i,13.3*
O=C(Sc1cccc2cccnc12)c1ccccc1Br,-6.18*,-6.18
CCn1c(CNc2cccc(Cl)c2)nnc1SCC(=O)OC1CCCCC1,i,·
Cc1csc(N2CCCC2c2nc3cc(Cl)c(N4CCCCC4)cc3n2CCCO)n1 (stereo not given),i,2.37
COc1ccc(Cl)cc1NC(=O)CN(C)CC(=O)NC(C)c1ccccc1 (stereo not given),i,·
CCCCN(C(=O)c1[nH]c(C)c(C(=O)OCC)c1C)c1c(N)n(CCCC)c(=O)[nH]c1=O,i,·
CC1(C)C2C/C(=N\O)C(C)(/[N+]([O-])=C/c3cccc([N+](=O)[O-])c3)CC21 (stereo not given),i,·
COc1ccc(N(CC(=O)N2CCN(Cc3ccccc3)CC2)S(C)(=O)=O)cc1Cl,i,0.18
Cc1cccc(N=Cc2cc3c(cc2[N+](=O)[O-])OCO3)c1,-6.49*,-6.49
CCOC(=O)C1(CCc2ccccc2)CCN(Cc2ccn[nH]2)CC1,i,·
Cc1ccc(NC(=S)N(CCC(C)C)C(C)c2ccncc2)c(Cl)c1 (stereo not given),i,·
CO/N=C/c1cc([N+](=O)[O-])ccc1Sc1ccc(C)cc1,-7.42*,-7.42
CCn1c(C)c(C)c2cc(C(=O)Nc3cccc(Cl)c3)ccc21,-6.57*,-6.57
Cc1occc1-c1nnc(SCC(=O)Nc2ccccc2-c2ccccc2)n1C,i,0.05
C[C@H](CO)NC(=O)[C@H](C)[C@H]1C[C@]1(C)[C@H](NC(=O)OCc1ccccc1)c1ccccc1,i,0.67

# Screening results deposited in PubChem by Johns Hopkins Ion Channel Center.
